Test results reported in PubChem BioAssay AID1159580 (chemical genetic matrix, 2015).
In all, about 5,500 compounds went through this assay and about 2,000 (36%) were called active. Roughly 18% stayed inconclusive and do not appear here. Cut-off read from the data, not from the text of the source: active = normalized growth mostly below about 0.91 (no sharp cut-off); inconclusive = no clear call, values can overlap the other calls; inactive = mostly above about 0.92. Some of the results follow.

Experiment: chemical genetic growth profiling, strain panel (AID 1159580);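 note: tested at 20 µM; growth read once vehicle control cultures reached saturation at 30 °C; 1 = growth at the plate median or of vehicle wells; lower values mean less growth of the strain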
Conditions: growth OD

Measured: normalized growth

CC[C@H](C)C(=O)O[C@H]1C[C@@H](C)C=C2C=C[C@H](C)[C@H](CC[C@@H]3C[C@@H](O)CC(=O)O3)[C@H]21
inactive: S. cerevisiae deletion strains, locus YJR075W, strain HOC1, stronger effect = lower value 0.997 | S. cerevisiae deletion strains, locus YKL009W, strain mrt4, stronger effect = lower value 0.959 | S. cerevisiae deletion strains, locus YKL068W, stronger effect = lower value 0.988 | S. cerevisiae deletion strains, locus YKL085W, strain MDH1 (second series), stronger effect = lower value 0.993 | S. cerevisiae deletion strains, locus YKL085W, strain MDH1, stronger effect = lower value 0.993 | S. cerevisiae deletion strains, locus YKL160W, strain elf1, stronger effect = lower value 1 | S. cerevisiae deletion strains, locus YKL190W, strain CNB1, stronger effect = lower value 0.992 | S. cerevisiae deletion strains, locus YKR001C, strain vps1, stronger effect = lower value 0.986 | S. cerevisiae deletion strains, locus YKR026C, strain gcn3, stronger effect = lower value 0.999 | S. cerevisiae deletion strains, locus YKR091W, strain srl3, stronger effect = lower value 1 | S. cerevisiae deletion strains, locus YLL001W, strain dnm1, stronger effect = lower value 1.02 | S. cerevisiae deletion strains, locus YLL026W, stronger effect = lower value 1.01 | S. cerevisiae deletion strains, locus YLL041C, strain sdh2, stronger effect = lower value 1 | S. cerevisiae deletion strains, locus YLR027C, strain aat2, stronger effect = lower value 1.01 | S. cerevisiae deletion strains, locus YLR039C, strain RIC1, stronger effect = lower value 0.971 | S. cerevisiae deletion strains, locus YLR058C, strain SHM2, stronger effect = lower value 0.957 | S. cerevisiae deletion strains, locus YLR102C, strain apc9, stronger effect = lower value 0.994 | S. cerevisiae deletion strains, locus YLR113W, strain HOG1, stronger effect = lower value 1 | S. cerevisiae deletion strains, locus YLR221C, strain rsa3, stronger effect = lower value 1.01 | S. cerevisiae deletion strains, locus YLR258W, strain gsy2, stronger effect = lower value 1.01 | S. cerevisiae deletion strains, locus YLR262C, strain YPT6 (second series), stronger effect = lower value 1.11 | S. cerevisiae deletion strains, locus YLR262C, strain YPT6, stronger effect = lower value 0.916 | S. cerevisiae deletion strains, locus YLR268W, strain sec22, stronger effect = lower value 1.06 | S. cerevisiae deletion strains, locus YLR320W, strain mms22, stronger effect = lower value 0.992 | S. cerevisiae deletion strains, locus YLR330W, strain CHS5, stronger effect = lower value 0.969 | S. cerevisiae deletion strains, locus YLR342W, strain FKS1 (second series), stronger effect = lower value 0.968 | S. cerevisiae deletion strains, locus YLR342W, strain FKS1, stronger effect = lower value 1 | S. cerevisiae deletion strains, locus YLR357W, strain rsc2, stronger effect = lower value 0.908 | S. cerevisiae deletion strains, locus YLR370C, strain arc18, stronger effect = lower value 1.02 | S. cerevisiae deletion strains, locus YLR371W, strain rom2, stronger effect = lower value 0.982 | S. cerevisiae deletion strains, locus YLR384C, strain iki3, stronger effect = lower value 1.01 | S. cerevisiae deletion strains, locus YLR418C, strain cdc73, stronger effect = lower value 0.908 | S. cerevisiae deletion strains, locus YML016C, strain PPZ1, stronger effect = lower value 0.977 | S. cerevisiae deletion strains, locus YML032C, strain rad52, stronger effect = lower value 1.01 | S. cerevisiae deletion strains, locus YML120C, strain ndi1, stronger effect = lower value 1.01 | S. cerevisiae deletion strains, locus YML124C, strain tub3, stronger effect = lower value 0.98 | S. cerevisiae deletion strains, locus YMR058W, strain fet3, stronger effect = lower value 1 | S. cerevisiae deletion strains, locus YMR078C, strain ctf18, stronger effect = lower value 0.987 | S. cerevisiae deletion strains, locus YMR125W, strain sto1, stronger effect = lower value 0.984 | S. cerevisiae deletion strains, locus YMR129W, stronger effect = lower value 1.01 | S. cerevisiae deletion strains, locus YMR205C, strain PFK2, stronger effect = lower value 1 | S. cerevisiae deletion strains, locus YMR223W, strain ubp8, stronger effect = lower value 0.948 | S. cerevisiae deletion strains, locus YMR231W, strain pep5, stronger effect = lower value 0.998 | S. cerevisiae deletion strains, locus YMR263W, strain SAP30, stronger effect = lower value 0.987 | S. cerevisiae deletion strains, locus YMR307W, strain GAS1, stronger effect = lower value 0.984 | S. cerevisiae deletion strains, locus YNL067W, strain RPL9B, stronger effect = lower value 1.01 | S. cerevisiae deletion strains, locus YNL071W, strain lat1, stronger effect = lower value 1.01 | S. cerevisiae deletion strains, locus YNL128W, strain TEP1, stronger effect = lower value 0.97 | S. cerevisiae deletion strains, locus YNL153C, strain GIM3, stronger effect = lower value 1.02 | S. cerevisiae deletion strains, locus YNL183C, strain NPR1, stronger effect = lower value 0.939 | S. cerevisiae deletion strains, locus YNL209W, strain ssb2, stronger effect = lower value 1.01 | S. cerevisiae deletion strains, locus YNL233W, strain BNI4, stronger effect = lower value 1.01 | S. cerevisiae deletion strains, locus YNL248C, strain rpa49, stronger effect = lower value 1.01 | S. cerevisiae deletion strains, locus YNL250W, strain rad50, stronger effect = lower value 0.958 | S. cerevisiae deletion strains, locus YNL271C, strain bni1, stronger effect = lower value 0.994 | S. cerevisiae deletion strains, locus YNL298W, strain CLA4, stronger effect = lower value 0.99 | S. cerevisiae deletion strains, locus YNL307C, strain MCK1, stronger effect = lower value 0.948 | S. cerevisiae deletion strains, locus YNL322C, strain KRE1 (second series), stronger effect = lower value 1.02 | S. cerevisiae deletion strains, locus YNL322C, strain KRE1, stronger effect = lower value 0.986 | S. cerevisiae deletion strains, locus YNR049C, strain mso1, stronger effect = lower value 1.01 | S. cerevisiae deletion strains, locus YNR052C, strain pop2, stronger effect = lower value 0.999 | S. cerevisiae deletion strains, locus YOL006C, strain TOP1, stronger effect = lower value 0.953 | S. cerevisiae deletion strains, locus YOL012C, strain htz1 0.797 | S. cerevisiae deletion strains, locus YOL147C, strain pex11, stronger effect = lower value 0.986 | S. cerevisiae deletion strains, locus YOR001W, strain rrp6, stronger effect = lower value 1.02 | S. cerevisiae deletion strains, locus YOR061W, strain CKA2, stronger effect = lower value 0.964 | S. cerevisiae deletion strains, locus YOR069W, strain VPS5, stronger effect = lower value 0.981 | S. cerevisiae deletion strains, locus YOR070C, strain gyp1, stronger effect = lower value 1 | S. cerevisiae deletion strains, locus YOR080W, strain dia2, stronger effect = lower value 0.998 | S. cerevisiae deletion strains, locus YOR083W, strain WHI5, stronger effect = lower value 1 | S. cerevisiae deletion strains, locus YOR106W, strain vam3, stronger effect = lower value 0.99 | S. cerevisiae deletion strains, locus YOR136W, strain idh2, stronger effect = lower value 0.98 | S. cerevisiae deletion strains, locus YOR144C, strain elg1, stronger effect = lower value 0.993 | S. cerevisiae deletion strains, locus YOR184W, strain ser1, stronger effect = lower value 0.94 | S. cerevisiae deletion strains, locus YOR231W, strain MKK1, stronger effect = lower value 0.983 | S. cerevisiae deletion strains, locus YOR265W, strain rbl2, stronger effect = lower value 1.01 | S. cerevisiae deletion strains, locus YOR270C, strain vph1, stronger effect = lower value 0.881 | S. cerevisiae deletion strains, locus YOR290C, strain snf2, stronger effect = lower value 1.02 | S. cerevisiae deletion strains, locus YOR316C, strain cot1, stronger effect = lower value 0.993 | S. cerevisiae deletion strains, locus YPL051W, strain arl3, stronger effect = lower value 0.999 | S. cerevisiae deletion strains, locus YPL055C, strain LGE1, stronger effect = lower value 0.939 | S. cerevisiae deletion strains, locus YPL078C, strain atp4, stronger effect = lower value 1.01 | S. cerevisiae deletion strains, locus YPL106C, strain sse1, stronger effect = lower value 1.06 | S. cerevisiae deletion strains, locus YPL240C, strain hsp82, stronger effect = lower value 1.01 | S. cerevisiae deletion strains, locus YPL241C, strain CIN2, stronger effect = lower value 0.979 | S. cerevisiae deletion strains, locus YPL256C, strain CLN2, stronger effect = lower value 1.02 | S. cerevisiae deletion strains, locus YPR119W, strain clb2, stronger effect = lower value 0.986 | S. cerevisiae deletion strains, locus YPR141C, strain kar3, stronger effect = lower value 0.971 | S. cerevisiae deletion strains, locus YPR163C, strain tif3, stronger effect = lower value 0.995 | S. cerevisiae deletion strains, locus YPR167C, strain met16, stronger effect = lower value 0.99 | S. cerevisiae deletion strains, strain wtn01, stronger effect = lower value 1.01 | S. cerevisiae strains, strain wild type, stronger effect = lower value 0.963
